Measurements: PubChem BioAssay (NCATS)
Where “and” joins values, the source holds several entries; their conditions need not be identical. Equal entries are not always repeated. Inconclusive results are not listed. A number with no mark means an inactive call. Calls of active or inactive are those of the source. Calls follow the shape of the dose curve; as a rule, active = well fitted curve in the direction sought with a large enough effect; inconclusive = small, poorly fitted or top-dose-only effect, or another doubt; inactive = no such curve, though single readings can be large; an effect the other way counts as inactive or inconclusive. Peptide text beside a SMILES is read from it.

Tests used:
Furin (Homo sapiens) = Furin (Homo sapiens) (UniProt P09958); assay: Furin counterscreen qHTS for Zika virus inhibitors (AID 1347149); also: nearly all actives have a fitted effect of over 70% in size; also: potency is read from the fitted curve at half-maximal effect;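 as to activity change, negative = inhibition: purified recombinant full-length human furin enzyme at 5 nM; fluorescence gain from furin cutting a BOC-RVRR-AMC peptide substrate over 15 min; top concentration of the series differs between compounds; plate controls were no-inhibitor control for no effect and no-enzyme control for full effect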
Sequence of Furin (Homo sapiens) (P09958 whole entry, looked up): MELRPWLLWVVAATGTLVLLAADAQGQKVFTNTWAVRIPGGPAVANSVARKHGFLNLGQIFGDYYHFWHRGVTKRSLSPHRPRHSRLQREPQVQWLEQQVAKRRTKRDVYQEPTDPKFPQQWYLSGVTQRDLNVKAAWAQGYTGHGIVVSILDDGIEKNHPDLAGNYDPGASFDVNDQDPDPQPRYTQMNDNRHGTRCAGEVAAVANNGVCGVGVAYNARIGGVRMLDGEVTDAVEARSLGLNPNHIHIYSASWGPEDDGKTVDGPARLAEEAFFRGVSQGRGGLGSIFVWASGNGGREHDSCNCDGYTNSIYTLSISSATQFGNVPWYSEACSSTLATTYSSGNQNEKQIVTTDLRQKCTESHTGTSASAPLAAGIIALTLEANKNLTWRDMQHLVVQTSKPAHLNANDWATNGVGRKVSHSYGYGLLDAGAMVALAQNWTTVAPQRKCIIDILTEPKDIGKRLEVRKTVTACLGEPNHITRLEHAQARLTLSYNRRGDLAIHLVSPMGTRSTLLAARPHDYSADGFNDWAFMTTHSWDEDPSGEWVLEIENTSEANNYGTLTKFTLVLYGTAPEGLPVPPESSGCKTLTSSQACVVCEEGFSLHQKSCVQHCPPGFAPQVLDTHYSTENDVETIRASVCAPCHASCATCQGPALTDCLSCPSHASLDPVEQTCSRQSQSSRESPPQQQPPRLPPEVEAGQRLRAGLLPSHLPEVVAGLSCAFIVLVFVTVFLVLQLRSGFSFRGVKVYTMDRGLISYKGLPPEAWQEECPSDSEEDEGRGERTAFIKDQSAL
In short: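 Counterscreen measures cleavage of 2 microM BOC-RVRR-AMC, below its ~15 microM Km, by 5 nM full-length human furin at pH 7.0 after a 15-min compound preincubation. Inhibition derives from the 15-min fluorescence increase at 37C.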

[1] = system: Zika virus NS2B-NS3 protease (linked construct); assay: Confirmatory screen NINDS AMC qHTS for Zika virus inhibitors (AID 1347152); also: nearly all actives have a fitted effect of over 70% in size; also: potency is read from the fitted curve at half-maximal effect;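 as to activity change, negative = inhibition: AMC fluorescence gain from cleaved Bz-Nle-KRR-AMC substrate over 15 min; top concentration of the series differs between compounds; 0% = no-inhibitor control and -100% = no-enzyme control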
In short: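 Linked NS2B-NS3 1 nM, Tris pH 8.0/0.01% Tween 20; cpd 15 min RT dark; + Nle-KRR-AMC 10 µM (Km 18.3 µM); read 0 and 15 min, 340/450 nm; %inh vs controls, 4-param Hill.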

[2] = Confirmatory screen GU Rhodamine qHTS for Zika virus inhibitors qHTS (AID 1347157); conditions: purified enzyme assay, Rhodamine110 substrate fluorescence, 15 min; also: potency is read from the fitted curve at half-maximal effect; nearly all actives have a fitted effect of over 70% in size
In short: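 Percent inhibition came from the 15-min rise in Rhodamine110 fluorescence (1.5 microM substrate, ~15% conversion), normalized to no-inhibitor and no-enzyme wells and Hill-fitted. Unlinked protease, 25 nM, pH 8.0 Tris buffer; compounds up to 114 microM, 15-min preincubation.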

[3] = system: Zika virus NS2B-NS3 protease (unlinked complex); assay: Primary screen GU Rhodamine qHTS for Zika virus inhibitors: Unlinked NS2B-NS3 protease assay (AID 1347159); also: nearly all actives have a fitted effect of over 60% in size; also: potency is read from the fitted curve at half-maximal effect; as to activity change, negative = inhibition: % is scaled to controls: 0 for no effect and ±100 for the full control effect
In short: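 Unlinked NS2B/NS3, 25 nM; Rhod110 peptide, 1.5 microM; compounds, up to 114 microM. Reaction run 15 min at RT in 10 mM Tris-HCl pH 8.0, 0.01% Tween 20; kinetic fluorescence change fitted with a 4-parameter Hill model.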

[4] = system: Zika virus NS2B-NS3 protease (linked construct); assay: Primary screen NINDS Rhodamine qHTS for Zika virus inhibitors (AID 1347160); also: nearly all actives have a fitted effect of over 55% in size; also: potency is read from the fitted curve at half-maximal effect; as to activity change, negative = inhibition: % is scaled to controls: 0 for no effect and ±100 for the full control effect
In short: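 Single-chain NS2B-NS3 protease, 25 nM, pH 8.0; compounds preincubated 15 min. Activity: Rhodamine110 release from 1.5 microM substrate over 15 min, room temperature, data fitted to 4-parameter Hill.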

[5] = Confirmatory screen NINDS Rhodamine qHTS for Zika virus inhibitors (AID 1347161); conditions: purified enzyme assay, Rhodamine110 substrate fluorescence, 15 min; also: potency is read from the fitted curve at half-maximal effect; nearly all actives have a fitted effect of over 60% in size
In short: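 Aprotinin served as in-plate control. Conditions: 25 nM linked NS2B-NS3, pH 8.0 Tris buffer, titrated compounds, 15 min preincubation and 15 min reaction with 1.5 microM Rhod110 substrate at room temperature.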

[6] = system: Zika virus NS2B-NS3 protease (unlinked complex); assay: Confirmatory screen GU AMC qHTS for Zika virus inhibitors (AID 1347153); conditions: Recombinant NS2B-NS3 protease, AMC substrate fluorescence; also: potency is read from the fitted curve at half-maximal effect; nearly all actives have a fitted effect of over 70% in size
In short: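 Unlinked enzyme 25 nM, Tris pH 8.0/0.01% Tween 20; cpd 15 min RT, dark; + AMC substrate 10 µM (Km 18.3 µM); 340/450 nm read at t0 and 15 min; % inhibition → 4-param fit.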

[7] = ZIKV-mCherry secondary qHTS for Zika virus inhibitors (AID 1347158); also: top concentration of the series differs between compounds
In short: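 Read-out is percent infection: mCherry-positive Vero cells (nuclear-proximal intensity >450 RFU, 3 SD above negative controls) counted by high-content imaging of Hoechst-stained, PFA-fixed wells after 48-72 h with ZIKV-mCherry at MOI 1 and compound.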

[8] = system: Zika virus NS2B-NS3 protease (unlinked); assay: Optimization of GU AMC qHTS for Zika virus inhibitors: Unlinked NS2B-NS3 protease assay (AID 1347151); conditions: recombinant ZIKV NS2B-NS3 protease, fluorogenic AMC substrate; also: potency is read from the fitted curve at half-maximal effect; nearly all actives have a fitted effect of over 80% in size
In short: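 Fluorescence read-out (340 nm ex / 450 nm em) of AMC peptide cleavage, taken immediately and after 15 min at room temperature (~20% conversion). Enzyme was the unlinked NS2B–NS3 complex at 25 nM in Tris pH 8.0 buffer.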

[9] = system: Zika virus NS2B-NS3 protease; assay: Primary screen GU AMC qHTS for Zika virus inhibitors (AID 1347154)
In short: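 Fluorogenic AMC-substrate cleavage by noncovalent NS2B-NS3 protease complex (25 nM, pH 8.0 Tris buffer with Tween 20) followed for 15 minutes at room temperature (~20% conversion). Percent inhibition from ex340/em450 signal change, fitted by 4-parameter Hill equation.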

## N#CC1C(=O)Nc2scc(-c3ccc(-c4ccccc4O)cc3)c2C1=O (stereo unspecified)
Furin (Homo sapiens)
  Potency: inactive
[1]
  Potency: 22.1 µM (active)
[2]
  Potency: 3.93 µM (active)
[3]
  Potency: 2.51 µM (active)
[4]
  Potency: 3.16 µM (active)
[5]
  Potency: 2.48 µM (active)

## O=C(/C=C/c1c(C(=O)O)[nH]c2cc(Cl)cc(Cl)c12)Nc1ccccc1
Furin (Homo sapiens)
  Potency: inactive
[1]
  Potency: 44.1 µM (active)
[6]
  Potency: 44.1 µM (active)
[2]
  Potency: 2.78 µM (active)
[7]
  outcome: inactive
[3]
  Potency: 3.55 µM (active)
[4]
  Potency: 3.16 µM (active)
[5]
  Potency: 2.48 µM (active)

## O=C(O)c1cnn(-c2nc3cc(OC(F)(F)F)c(Cl)cc3[nH]2)c1
Furin (Homo sapiens)
  Potency: 90.2 µM (active)
[1]
  Potency: 40.3 µM (active)
[6]
  Potency: 32 µM (active)
[2]
  Potency: 12.7 µM (active)
[7]
  outcome: inactive
[3]
  Potency: 5.01 µM (active)
[5]
  Potency: 5.69 µM (active)

## CC(C)(O)C1CC=C(C(=O)OCC2OC(Oc3c(O)cc(C(=O)O)cc3O)C(O)C(O)C2O)CC1 (stereo unspecified)
[1]
  Potency: inactive
[3]
  Potency: inactive
[5]
  Potency: 7.64 µM (active)

## CC(C)N=c1cc2n(-c3ccc(Cl)cc3)c3ccccc3nc-2cc1Nc1ccc(Cl)cc1
Furin (Homo sapiens)
  Potency: inactive
[8]
  Potency: 0.607 µM (active)
[9]
  outcome: inactive
[7]
  outcome: inactive

## CC(=O)c1c(C)cc(O)cc1O[C@@H]1O[C@H](CO)[C@@H](O)[C@H](O)[C@H]1O
[2]
  Potency: 30.6 µM (active)

## CC(=O)O[C@@H]1C[C@]2(C)[C@@]3(CCC4[C@@]5(C)CC[C@H](O[C@@H]6O[C@H](C(=O)O)[C@@H](O)[C@H](O[C@@H]7O[C@H](CO)[C@H](O)[C@H](O)[C@H]7O[C@@H]7O[C@@H](C)[C@H](O)[C@@H](O)[C@H]7O[C@@H]7OC[C@](O)(CO)[C@H]7O)[C@H]6O[C@@H]6O[C@H](CO)[C@H](O)[C@H](O)[C@H]6O)C(C)(C)C5CC[C@]42C)O[C@@H](O)[C@]12C3CC(C)(C)[C@@H](OC(=O)/C=C/c1ccc(O)c(O)c1)[C@@H]2OC(=O)/C=C/c1ccccc1 (stereo partly specified)
[1]
  Potency: 10.5 µM (active)
[6]
  Potency: 7.42 µM (active)
[2]
  Potency: 3.32 µM (active)
[3]
  Potency: 3.16 µM (active)
[4]
  Potency: 2.46 µM (active)
[5]
  Potency: 1.66 µM (active)

## CCCC(=O)Nc1ncnc2c1ncn2[C@@H]1O[C@@H]2COP(=O)(O)O[C@H]2[C@H]1OC(=O)CCC
[9]
  outcome: inactive

## CC1(C)CCC(C)(C)c2cc3c(cc21)Sc1ccccc1N=C3c1ccc(C(=O)O)cc1
[1]
  Potency: 7.84 µM (active)
[2]
  Potency: 1.56 µM (active)
[3]
  Potency: 2.51 µM (active)
[4]
  Potency: 2.24 µM (active)
[5]
  Potency: 1.75 µM (active)

## CC(=O)N[C@@H](CC(=O)O)C(=O)N[C@@H](CCC(=O)O)C(=O)O (Ac-Asp-Glu-OH)
[9]
  outcome: inactive

## CC1(C)CC[C@]2(C(=O)O[C@@H]3O[C@H](CO)[C@@H](O)[C@H](O)[C@H]3O)CC[C@]3(C)C(=CCC4[C@@]5(C)C[C@@H](O)[C@H](O)[C@@](C)(CO)C5CC[C@]43C)C2C1 (stereo partly specified)
[2]
  Potency: 11.7 µM (active)
[3]
  Potency: inactive

## O=C(O)c1cc(O)c2cccc(O)c2c1O[C@@H]1O[C@H](CO)[C@@H](O)[C@H](O)[C@H]1O
Furin (Homo sapiens)
  Potency: 34.3 µM (active)
[1]
  Potency: 30.6 µM (active)
[6]
  Potency: 30.6 µM (active)
[2]
  Potency: 10.9 µM (active)
[7]
  outcome: inactive
[3]
  Potency: 10 µM (active)
[4]
  Potency: 5.01 µM (active)
[5]
  Potency: 2.73 µM (active)

## CCOc1ccc(-c2ccc(Cn3c(CC(C)(C)C(=O)O)c(SC(C)(C)C)c4cc(OCc5ccc(C)cn5)ccc43)cc2)cn1
[1]
  Potency: 7.84 µM (active)
[2]
  Potency: 1.75 µM (active)
[3]
  Potency: 2.51 µM (active) and 2.82 µM (active)
[4]
  Potency: 3.16 µM (active)
[5]
  Potency: 2.21 µM (active)

## C=C1CC[C@@H]2[C@](C)(CO[C@@H]3O[C@H](CO)[C@@H](O)[C@H](O)[C@H]3O)CCC[C@@]2(C)[C@@H]1CCC1=CCOC1=O
Furin (Homo sapiens)
  Potency: inactive
[3]
  Potency: inactive
[4]
  Potency: inactive

## CNc1cc(OC)c(C(=O)N[C@H]2CCN(Cc3ccccc3)[C@H]2C)cc1Cl
[9]
  outcome: inactive

## CCOC(=O)[C@H](CCc1ccccc1)N[C@@H](C)C(=O)N1C2CCCCC2C[C@H]1C(=O)O (stereo partly specified)
[3]
  Potency: inactive
[4]
  Potency: inactive

## Nc1c(Br)cc(Br)cc1CNC1CCC(O)CC1 (stereo unspecified)
[3]
  Potency: inactive
[4]
  Potency: inactive

## CC(C)C1=CC2=CCC3[C@](C)(CCC[C@@]3(C)C(=O)O)C2CC1O (stereo partly specified)
[3]
  Potency: inactive
[4]
  Potency: inactive

## CC1(C)CCC[C@@]2(C)[C@H]1[C@H](O)C=C1COC(=O)[C@@]12O
[3]
  Potency: inactive
[4]
  Potency: inactive

## C=CC(C)(CC/C=C(\C)CC/C=C(\C)CC(O)/C=C(\C)C(=O)O)O[C@@H]1O[C@H](CO)[C@@H](O)[C@H](O)[C@H]1O[C@@H]1O[C@H](CO)[C@@H](O)[C@H](O)[C@H]1O (stereo partly specified)
[3]
  Potency: inactive
[4]
  Potency: inactive

## CC(=O)c1c(O)cc2c(c1C)C(=O)CC(O)C2 (stereo unspecified)
[3]
  Potency: inactive
[4]
  Potency: inactive

## CC1(C)CCC2(C(=O)OC3OC(COC4OC(CO)C(O)C(O)C4O)C(O)C(O)C3O)CCC3(C)C(=CCC4C5(C)CCC(O)C(C)(C(=O)O)C5CCC43C)C2C1O (stereo unspecified)
[3]
  Potency: inactive
[4]
  Potency: inactive

## CC1NC(=O)C(Cc2c[nH]c3ccccc23)NC1=O (stereo unspecified)
[3]
  Potency: inactive
[4]
  Potency: inactive

## CCCC1=CC2=C(CO1)C(=O)C(C)(OC(=O)c1c(C)cc(OC)cc1O)C(O)C2 (stereo unspecified)
[3]
  Potency: inactive
[4]
  Potency: inactive

## C[C@@H]1O[C@@H](O[C@H]2[C@H](OC(=O)C34CCC5(C)C(=CCC6C7(C)CC(O)C(O[C@@H]8O[C@H](C(=O)O)[C@@H](O)[C@H](O)[C@H]8O)C(C)(C(=O)O)C7CCC65C)C3CC(C)(C)CC4O)O[C@H](C)[C@@H](O)[C@@H]2O)[C@H](O)[C@@H](O[C@@H]2OC[C@](O)(CO)[C@H]2O[C@@H]2O[C@H](CO)[C@@H](O)[C@H](O)[C@H]2O)[C@H]1O (stereo partly specified)
[3]
  activity change, negative = inhibition: 4.07% [at 19.1 µM]
[4]
  activity change, negative = inhibition: -17.8% [at 10.7 µM]
